Test systems include T-47D breast; BT-549 breast; MDA-MB-435 melanoma; SW-620 colon; HCT-116 colon; HCC-2998 colon; KM12 colon; MDA-MB-468 breast; MCF7 breast.
What all share (assay): NCI-60 one-dose screen, 48 h (100 = growth as untreated, 0 = no growth, -100 = all killed)
Common to all, as to conditions: 10 µM

Where “and” joins values, the source holds several entries; their conditions need not be identical. Equal values may be shown once. This is part of a sample that, as a whole, favours compounds with a hit. Of some 83,000 tested, about 20% had one in any assay.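 Treatment: one concentration, 48 hours, 96-well format. Scoring: percent growth, with anything below 10 considered active.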 Unmarked numbers belong to inactive results. Calls of active or inactive are those of the source.

With `O=C(c1ccc(Cl)cc1)C1[C@H](c2ccc(Br)cc2)[C@@H](c2ccccc2)NC12C(=O)Nc1ccccc12` (some centres not stated), the growth in the experiment with T-47D breast was 1.59% (active); in the experiment on BT-549 breast it was -9.62% (active); with MDA-MB-435 melanoma it was -46.5% (active); with SW-620 colon, 3.46% (active); in the experiment with HCT-116 colon it was 10.7%; with HCC-2998 colon, -39.3% (active). Also, the growth in the experiment with KM12 colon is -3.73% (active); with MDA-MB-468 breast, -6.54% (active).
Take `COc1cccc(C(N)=Nc2ccc(OCCCCCCn3cncn3)cc2)c1`: the growth is 46.1% in the experiment on T-47D breast; 20.5% in the experiment with BT-549 breast; 38.1% with SW-620 colon; 19.2% in the experiment on MCF7 breast; 18.5% in the experiment on HCC-2998 colon; 18.6% in the experiment on KM12 colon.
On to `CN1CCc2c(sc3ncnc(N/N=C/c4ccc5ccccc5c4)c23)C1`, for which the growth with T-47D breast was 92.1%; in the experiment on BT-549 breast, 71.1%; in the experiment with MDA-MB-435 melanoma, 72.5%; with SW-620 colon, 22.9%; with HCT-116 colon it was -13.2% (active); with HCC-2998 colon it was 73.8%. The growth with KM12 colon was 78.1%.
With `O=C1Nc2ccc(Cl)cc2/C1=C/c1ccc(OCc2ccc(Br)cc2F)cc1`, the growth in the experiment with T-47D breast is 10.1%; in the experiment with BT-549 breast it was 81.9%; in the experiment on MDA-MB-435 melanoma, 60.2%; in the experiment on SW-620 colon, 23.6%; in the experiment on HCT-116 colon it was -10.8% (active); in the experiment with HCC-2998 colon, 77.5%. In addition, the growth in the experiment with KM12 colon was 59.1%; in the experiment with MDA-MB-468 breast, 92.6% and 48.8%.
In the case of `NC(=Nc1ccc(OCCCCCCCCn2ccnn2)cc1)c1ccccc1`, the growth in the experiment with T-47D breast is 40%; in the experiment on BT-549 breast, 56.6%; in the experiment on SW-620 colon, 32.4%; in the experiment with MCF7 breast, 13.8%; in the experiment with HCC-2998 colon it was 23.8%; with KM12 colon, 18.2%. In the experiment on MDA-MB-468 breast, the growth is 24%.
Consider `COC1=C[C@]23CCC(=O)N2CCc2cc4c(cc2[C@@H]3[C@@H]1OC(=O)CCCC(C)C)OCO4`, for which the growth with T-47D breast was 68.3%; in the experiment with BT-549 breast, 85.4%; in the experiment on MDA-MB-435 melanoma, 74.1%; with SW-620 colon, 63%; in the experiment on HCT-116 colon it was 19.2%; in the experiment on HCC-2998 colon it was 21.8%. Further, the growth in the experiment with KM12 colon was 48.7%.
Turning to `Cc1ccc([N+](=O)[O-])c(C(=O)Nc2ccc(-c3ccc4c(c3)NC(=O)/C4=C\c3ccc[nH]3)cc2)c1`, the growth with T-47D breast was -15.7% (active); in the experiment with BT-549 breast it was 97.5%; in the experiment with MDA-MB-435 melanoma, 32%; with SW-620 colon it was -51.2% (active); in the experiment with HCT-116 colon, 55.9%; in the experiment with HCC-2998 colon it was 47.6%. Further, the figures for the growth in the experiment on KM12 colon and in the experiment on MDA-MB-468 breast were -10.9% (active) and -28.9% (active), respectively.
Consider `O=c1[nH]n(C(=S)N/N=C/c2ccc(F)cc2)c(=O)c2ccccc12`, for which the growth was 58.7% with T-47D breast; 70.1% in the experiment on BT-549 breast; 84.5% with MDA-MB-435 melanoma; 30.4% in the experiment with SW-620 colon; -66% (active) in the experiment with HCT-116 colon; 92.9% in the experiment with HCC-2998 colon. The growth is 36.2% in the experiment with KM12 colon and 57.7% in the experiment on MDA-MB-468 breast.
For the molecule `O=C1Nc2ccc(Cl)cc2/C1=C/c1cccc(OCc2ccccn2)c1`, the growth is -2.11% (active) in the experiment on T-47D breast; -7.83% (active) in the experiment with BT-549 breast; -39.2% (active) in the experiment with MDA-MB-435 melanoma; -38% (active) with SW-620 colon; -98.3% (active) in the experiment with HCT-116 colon; -32.3% (active) with KM12 colon. In the experiment on MDA-MB-468 breast, the growth is -30% (active).
For `CONC[C@]1(C)C=C2C(=O)[C@](C)(O)C3(CC3)C(C)=C2[C@H]1O`, the growth with T-47D breast is 0.0161% (active); in the experiment with BT-549 breast, -63.6% (active); in the experiment on MDA-MB-435 melanoma, -84.7% (active); in the experiment on SW-620 colon, 3.2% (active); in the experiment on HCT-116 colon, 14.5%; in the experiment with HCC-2998 colon, -76.9% (active). The results for the growth in the experiment with KM12 colon and with MDA-MB-468 breast were 7.08% (active) and -90.8% (active), respectively.
As to `O=c1oc2ccc(-c3ccc(F)cc3F)cc2c(=O)n1-c1ccc(F)c(Cl)c1`, the growth in the experiment on T-47D breast was -11.8% (active); with BT-549 breast it was -51.9% (active); in the experiment with MDA-MB-435 melanoma it was -17.7% (active); in the experiment with SW-620 colon it was 3.17% (active); in the experiment with HCT-116 colon, 4.77% (active); in the experiment with HCC-2998 colon, 2.58% (active). In addition, the growth was -22.7% (active) with KM12 colon and -47% (active) with MDA-MB-468 breast.
For `O=c1c2ccccc2nc(COc2ccccc2)n1/N=C/c1ccc(F)cc1`, the growth with T-47D breast is 57.4%; in the experiment on BT-549 breast it was 94.7%; in the experiment with MDA-MB-435 melanoma, 86.2%; in the experiment with SW-620 colon it was 93.2%; in the experiment with HCT-116 colon, 75.3%; with HCC-2998 colon, 104%. Moreover, the growth with KM12 colon is 93.5%; with MDA-MB-468 breast, 78%.
With `N#Cc1ccc(-c2nn(-c3ccc(C(=O)O)cc3)cc2CNc2cc(Cl)cc(Cl)c2)cc1`, the growth was 25.9% in the experiment on T-47D breast; -1.57% (active) in the experiment on BT-549 breast; 40.1% in the experiment on MDA-MB-435 melanoma; 49.2% with SW-620 colon; 12.5% in the experiment on HCT-116 colon; 9.16% (active) with HCC-2998 colon. For the same molecule, the growth is 18.6% with KM12 colon and 43.4% in the experiment with MDA-MB-468 breast.
Turning to `COc1ccc([C@H]2C(C(=O)c3ccc(Cl)cc3)C3(N[C@@H]2c2ccccc2)C(=O)Nc2ccc(Br)cc23)cc1` (some centres not stated), the growth in the experiment with T-47D breast was 21.2%; with BT-549 breast, 21.9%; with MDA-MB-435 melanoma it was -36.6% (active); in the experiment on SW-620 colon, 7.87% (active); in the experiment with HCT-116 colon, 1.73% (active); in the experiment on HCC-2998 colon, -41% (active). In addition, the growth was -5.82% (active) with KM12 colon and -7.76% (active) in the experiment with MDA-MB-468 breast.
As to `CN1CCN(Cc2ccc(C(=O)Nc3cccc(Nc4ccc5cc(O)ccc5n4)c3)cc2C(F)(F)F)CC1`, the growth in the experiment on T-47D breast is -11.7% (active); in the experiment on BT-549 breast, 78.1%; in the experiment with MDA-MB-435 melanoma it was -85.5% (active); in the experiment on SW-620 colon, -83.1% (active); in the experiment with HCT-116 colon, 1.51% (active); with HCC-2998 colon, -97.3% (active). The values for the growth with KM12 colon and with MDA-MB-468 breast were -48% (active) and -89.4% (active), respectively.
Regarding `CCOC(=O)c1c(CSc2ccccc2)n(C)c2cc(CN(C)C)c(O)c(CN(C)C)c12`, the growth was 50.2% in the experiment on T-47D breast; 63.7% with BT-549 breast; 54% in the experiment on MDA-MB-435 melanoma; 23.1% with SW-620 colon; 10.9% in the experiment with HCT-116 colon; 12.1% with HCC-2998 colon. Besides, the growth in the experiment with KM12 colon is 40.4%; with MDA-MB-468 breast, -4.94% (active).

The record behind these values is PubChem BioAssay (NCI).
